PubChem BioAssay
The source made the active and inactive calls.

How the values were obtained:
[1] = optical density shifts of acrAB sulA E. coli – strain DRC41, OD650, 48 h, E. coli filamentation inducer project, primary screen (AID 1152); details: higher = more signal, called active from +8 up or from −8 down;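 note: E. coli MC1000 strain DRC41 lacking acrAB efflux pump and sulA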
[2] = probe aLefty1 binding on compound microarray – biochemical, small-molecule microarray, 635/667 nm fluorescence, primary screen (AID 1153); details: higher = more signal;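 note: score merges spot fluorescence with signal-to-noise ratio from the scanned slide images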
[3] = plasmodial surface anion channel blockers, osmotic lysis – cell-based, P. falciparum Indochina, OD700, 1 h, primary screen (AID 1154); details: P. falciparum Indochina infected RBC osmotic lysis, higher = more signal, called active from +8 up or from −8 down
[4] = plasmodial surface anion channel blockers, osmotic lysis – cell-based, P. falciparum Indochina, OD700, 2 h, primary screen (AID 1155);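 note: lysis reports solute entry through the parasite surface anion channel PSAC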; details: P. falciparum Indochina infected erythrocytes, higher = more signal, called active from +8 up or from −8 down
[5] = changes in parasitized red cell lysis, either direction – P. falciparum Indochina, OD700, 3 h, PSAC antagonist project, primary screen (AID 1156); details: P. falciparum-infected erythrocytes, osmotic lysis, higher = more signal, called active from +8 up or from −8 down
[6] = plasmodial surface anion channel blockers, osmotic lysis – cell-based, P. falciparum Indochina, OD700, 18 h, primary screen (AID 1157); details: P. falciparum Indochina infected erythrocytes, osmotic lysis OD700, 18 h; higher = more signal, called active from +8 up or from −8 down
[7] = S6 kinase pathway phospho-S6 level changes – cell-based, A549, cytoblot, luminescence, serum-stimulated, primary screen (AID 1158); details: 5 h, higher = more signal;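 note: serum-stimulated A549 lung adenocarcinoma cells; signal is phosphorylated S6 detected by cytoblot immunostaining with HRP secondary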
[8] = biological target: NADPH oxidase 2 (Homo sapiens) (UniProt P04839); test: compounds shifting NOX2 Amplex Red fluorescence – cell-based, HEK293-NOX2, PMA-stimulated, NOX inhibitor project, primary screen (AID 1159); details: 45 min, higher = more signal, called active from +8 up or from −8 down; note: test concentration not given here
NADPH oxidase 2 (Homo sapiens), sequence (P04839 whole entry, looked up): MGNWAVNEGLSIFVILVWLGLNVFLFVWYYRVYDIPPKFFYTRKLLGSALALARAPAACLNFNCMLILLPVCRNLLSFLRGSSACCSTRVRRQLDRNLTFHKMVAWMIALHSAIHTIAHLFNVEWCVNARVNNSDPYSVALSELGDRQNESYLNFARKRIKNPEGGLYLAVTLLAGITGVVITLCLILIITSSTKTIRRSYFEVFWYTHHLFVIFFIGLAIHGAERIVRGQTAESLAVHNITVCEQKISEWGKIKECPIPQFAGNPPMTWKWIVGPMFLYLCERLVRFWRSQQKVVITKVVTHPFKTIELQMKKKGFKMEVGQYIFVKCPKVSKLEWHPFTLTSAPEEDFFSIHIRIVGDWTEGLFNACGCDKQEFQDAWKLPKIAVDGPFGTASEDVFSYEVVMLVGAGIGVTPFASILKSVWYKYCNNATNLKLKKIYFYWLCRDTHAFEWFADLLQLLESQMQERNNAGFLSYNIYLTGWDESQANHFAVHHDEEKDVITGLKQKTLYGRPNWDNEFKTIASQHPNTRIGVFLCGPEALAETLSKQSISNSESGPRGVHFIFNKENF

[9] = biological target: NADPH oxidase 4 (Homo sapiens) (UniProt Q9NPH5); test: compounds shifting NOX4 Amplex Red fluorescence – cell-based, HEK293-NOX4, tetracycline-induced, NOX inhibitor project, primary screen (AID 1160); details: HEK293-NOX4, Amplex Red H2O2 fluorescence, 45 min; higher = more signal, called active from +8 up or from −8 down
NADPH oxidase 4 (Homo sapiens), sequence (Q9NPH5 whole entry, looked up): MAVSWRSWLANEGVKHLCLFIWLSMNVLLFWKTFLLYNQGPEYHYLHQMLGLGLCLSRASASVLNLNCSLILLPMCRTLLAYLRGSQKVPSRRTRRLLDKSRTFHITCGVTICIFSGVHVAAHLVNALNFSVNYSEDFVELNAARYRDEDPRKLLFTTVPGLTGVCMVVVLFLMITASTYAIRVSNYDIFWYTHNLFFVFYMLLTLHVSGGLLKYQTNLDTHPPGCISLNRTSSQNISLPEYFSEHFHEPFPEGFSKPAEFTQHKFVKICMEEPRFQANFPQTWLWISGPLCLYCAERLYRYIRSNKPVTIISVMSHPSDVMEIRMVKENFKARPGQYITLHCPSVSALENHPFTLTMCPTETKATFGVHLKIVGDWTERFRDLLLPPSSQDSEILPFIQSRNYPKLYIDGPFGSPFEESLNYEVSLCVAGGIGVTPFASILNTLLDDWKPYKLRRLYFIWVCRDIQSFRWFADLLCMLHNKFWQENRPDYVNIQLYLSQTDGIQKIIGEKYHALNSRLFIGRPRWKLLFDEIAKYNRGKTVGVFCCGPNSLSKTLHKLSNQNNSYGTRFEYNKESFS

[10] = biological target: NADPH oxidase 5 (Homo sapiens) (UniProt Q96PH1); test: compounds shifting NOX5 Amplex Red fluorescence – cell-based, HEK293-NOX5, NOX inhibitor project, primary screen (AID 1161); details: HEK293-NOX5, ionomycin, 45 min, higher = more signal
NADPH oxidase 5 (Homo sapiens), sequence (Q96PH1 whole entry, looked up): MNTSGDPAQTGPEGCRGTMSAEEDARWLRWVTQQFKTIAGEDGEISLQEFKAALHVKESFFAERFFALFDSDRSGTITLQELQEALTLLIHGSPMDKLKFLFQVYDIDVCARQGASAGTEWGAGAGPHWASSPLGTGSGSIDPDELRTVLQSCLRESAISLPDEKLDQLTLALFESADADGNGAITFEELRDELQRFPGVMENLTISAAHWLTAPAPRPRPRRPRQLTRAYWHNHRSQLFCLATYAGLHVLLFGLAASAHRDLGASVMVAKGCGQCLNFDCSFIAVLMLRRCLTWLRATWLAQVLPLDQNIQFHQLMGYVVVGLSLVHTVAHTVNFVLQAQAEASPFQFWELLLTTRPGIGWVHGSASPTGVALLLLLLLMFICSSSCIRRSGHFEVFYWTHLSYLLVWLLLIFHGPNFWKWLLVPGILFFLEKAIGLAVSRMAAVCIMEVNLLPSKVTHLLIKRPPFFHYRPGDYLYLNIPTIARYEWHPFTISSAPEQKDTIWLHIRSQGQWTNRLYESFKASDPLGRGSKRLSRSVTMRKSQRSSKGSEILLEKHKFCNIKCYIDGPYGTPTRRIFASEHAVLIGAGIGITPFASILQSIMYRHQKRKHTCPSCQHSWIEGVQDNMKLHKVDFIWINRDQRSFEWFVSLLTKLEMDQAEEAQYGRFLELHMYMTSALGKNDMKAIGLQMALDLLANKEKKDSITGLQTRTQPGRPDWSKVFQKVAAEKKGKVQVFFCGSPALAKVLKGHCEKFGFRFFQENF

[11] = compound effects on lung adenocarcinoma cell viability – A549, calcein-AM fluorescence, 48 h, basal, profiling panel (AID 1162); details: higher = more signal; note: test concentration not given here
[12] = compound effects on differentiated 3T3-L1 adipocyte viability – cell-based, 3T3-L1 adipocytes, calcein-AM fluorescence, 48 h, basal, profiling panel (AID 1163); details: 3T3-L1 adipocytes viability, higher = more signal; note: test concentration not given here
[13] = compound effects on hepatocellular carcinoma cell viability – HepG2, calcein-AM fluorescence, 48 h, basal, profiling panel (AID 1164); details: higher = more signal; note: test concentration not given here
[14] = compound effects on multiple myeloma cell viability – MM1S, calcein-AM fluorescence, 48 h, basal, profiling panel (AID 1165); details: higher = more signal;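 note: viability of MM1S multiple myeloma cells under basal unstimulated conditions; test concentration not given here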
[15] = calcein-AM signal in unstimulated myeloma cells – cell-based, calcein-AM fluorescence, 48 h, PK04 Diversity Set, profiling panel (AID 1166); details: RPMI8226 myeloma viability, higher = more signal;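 note: cells grown under basal conditions without added stimulus; test concentration not given here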
[16] = JC-1 mitochondrial signal, unstimulated HepG2 cells – cell-based, JC-1 fluorescence, 24 h, 100 nL compound, profiling panel (AID 1167); details: HepG2 mitochondrial potential, higher = more signal; note: test concentration not given here
[17] = JC-1 mitochondrial signal, unstimulated adipocytes – cell-based, JC-1 fluorescence, 3T3-L1 adipocytes, 24 h, 100 nL compound, profiling panel (AID 1168); details: JC-1 mitochondrial fluorescence, higher = more signal, called active from +8 up or from −8 down; note: test concentration not given here
[18] = JC-1 mitochondrial signal, unstimulated myeloma cells – cell-based, JC-1 fluorescence, RPMI8226, 24 h, 100 nL compound, profiling panel (AID 1169); details: JC-1 mitochondrial potential fluorescence, higher = more signal; note: test concentration not given here
[19] = JC-1 mitochondrial signal, unstimulated MM1S myeloma – cell-based, JC-1 fluorescence, 24 h, 100 nL compound, profiling panel (AID 1170); details: MM1S mitochondrial potential, higher = more signal; note: test concentration not given here
[20] = resazurin metabolic signal in A549 cells – cell-based, resazurin fluorescence, 24 h, PK04 Diversity Set, profiling panel (AID 1171); details: A549 viability, higher = more signal, called active from +8 up or from −8 down; note: test concentration not given here

Row | Structure (SMILES) | z-score [1] | composite z-score [2] | z-score [3] | z-score [4] | z-score [5] | z-score [6] | z-score [7] | z-score [8] | z-score [9] | z-score [10] | z-score [11] | z-score [12] | z-score [13] | z-score [14] | z-score [15] | z-score [16] | z-score [17] | z-score [18] | z-score [19] | z-score [20]
1 | CC(C)NC(=O)[C@@]1(c2ccc([N+](=O)[O-])cc2)CC(=O)N(CC23CC4CC(CC(C4)C2)C3)[C@@H]1c1ccc(CO)cc1I | -0.805 (inactive) | 0.167 | 18.8 (active) | 5.45 (inactive) | 1.59 (inactive) | 1.28 (inactive) | 0.018 | 2.19 (inactive) | 0.215 (inactive) | 1.35 | -1.58 | 0.58 | -4.89 | -3.8 | -4.29 | 0.421 | 0.402 (inactive) | -0.929 | -2.08 | -3.65 (inactive)
2 | COc1ccc(O[C@H]2C=C[C@@H](c3ccccc3)O[C@@H]2COC(=O)CCC(C)=NO[C@H](C)c2cn([C@@H]3COC[C@H]3O)nn2)cc1 | 0.451 (inactive) | -0.0501 | 5.05 (inactive) | 0.0624 (inactive) | 1.63 (inactive) | -0.908 (inactive) | 0.607 | -4.13 (inactive) | -0.691 (inactive) | -4.98 | -1.24 | -0.547 | -1.22 | -0.913 | -1.22 | -1.63 | -1.03 (inactive) | 0.923 | -1.25 | 1.47 (inactive)
3 | COc1cccc([C@H]2Oc3ccc(OC)cc3C(=NO[C@H](C)c3cn([C@@H]4COC[C@H]4O)nn3)[C@@H]2O)c1 | -1.79 (inactive) | -0.235 | 0.162 (inactive) | -1.17 (inactive) | 1.91 (inactive) | -1.69 (inactive) | 0.444 | -0.683 (inactive) | -0.721 (inactive) | -3.94 | -1.3 | 0.67 | -0.428 | -0.717 | -0.786 | -0.832 | 0.839 (inactive) | 0.161 | -0.761 | -0.481 (inactive)
4 | COC(=O)C1(C)C=C2C(=C(c3ccccc3)C(=O)C2C)CN1 (stereo not given) | -1.47 (inactive) | 0.22 | 0.585 (inactive) | 0.196 (inactive) | 0.745 (inactive) | 0.543 (inactive) | -0.387 | 0.512 (inactive) | -2.49 (inactive) | -2.34 | -1.3 | -0.492 | -1.26 | -0.671 | -1.49 | -1.68 | -2.71 (inactive) | 0.2 | -0.933 | -0.72 (inactive)
5 | COC(=O)[C@H](C)NC(=O)CCC1CC(OC(=O)NCCc2ccc(F)cc2)CC2(CCCC(COC(=O)NCC(c3ccccc3)c3ccccc3)O2)O1 (stereo not given in full) | 0.523 (inactive) | -0.194 | 8.81 (active) | 2.61 (inactive) | -0.286 (inactive) | 0.492 (inactive) | 0.71 | 0.238 (inactive) | 0.0541 (inactive) | 0.185 | -0.0262 | -1 | -0.972 | -3.44 | -3.43 | -0.727 | 1.18 (inactive) | -0.379 | -1.37 | 3.22 (inactive)
6 | COc1cccc([C@H]2Oc3ccc(OC)cc3C(=NOC(C)CN3CCCc4nc(C)c(C)cc43)[C@@H]2O)c1 (stereo not given in full) | -0.304 (inactive) | 0.0809 | 2.47 (inactive) | 0.542 (inactive) | 0.714 (inactive) | 0.465 (inactive) | -0.912 | -1.12 (inactive) | -0.807 (inactive) | 1.57 | -0.0217 | -0.529 | 0.778 | 0.296 | -0.627 | 0.0313 | -1.29 (inactive) | 0.239 | -0.947 | -0.455 (inactive)
7 | COCCOC(=O)N1C(=O)[C@@]2(c3cc(C#Cc4ccc(OC)cc4)ccc31)[C@H](c1ccc(O)cc1)N1[C@H](c3ccccc3)[C@H](c3ccccc3)OC(=O)[C@H]1[C@@H]2C(N)=O | 0.0372 (inactive) | -0.303 | 6.02 (inactive) | 1.5 (inactive) | -0.407 (inactive) | 0.954 (inactive) | -0.0604 | 0.782 (inactive) | 0.689 (inactive) | 0.305 | -0.64 | 0.38 | -0.531 | -2.08 | -3.7 | -1.74 | 0.563 (inactive) | -0.896 | -0.721 | -1.51 (inactive)
8 | O=C1O[C@@H](c2ccccc2)[C@@H](c2ccccc2)N2[C@@H](c3ccc(OCCO)cc3)[C@]3(C(=O)Nc4ccccc43)[C@@H](C(=O)N3CCN(c4ncccn4)CC3)[C@H]12 | 0.777 (inactive) | -0.0347 | 17.4 (active) | 3.91 (inactive) | 2.06 (inactive) | 1.28 (inactive) | -0.183 | 1.09 (inactive) | 0.368 (inactive) | 1 | -0.47 | -0.888 | 0.834 | -0.138 | 0.229 | -0.679 | 0.339 (inactive) | -0.842 | -0.779 | 0.42 (inactive)
9 | CCOC(=O)CCN1C(=O)[C@H]2[C@H]3[C@H](O)C=CC(=O)[C@@H]3CC[C@H]2C1=O | -0.221 (inactive) | 0.0479 | -0.0882 (inactive) | 0.501 (inactive) | -0.233 (inactive) | 0.352 (inactive) | 0.146 | 1.22 (inactive) | 0.463 (inactive) | -0.244 | 0.0872 | 0.0636 | 0.338 | -0.921 | 0.586 | 0.0469 | 0.53 (inactive) | 0.203 | 0.176 | 0.289 (inactive)
10 | O=C1[C@H]2[C@H]3[C@H](O)[C@H](O)CC(=NOCc4ccccc4)[C@H]3CC[C@H]2C(=O)N1c1cccc(Oc2ccccc2)c1 | 0.0144 (inactive) | -0.0193 | 6.64 (inactive) | 1.42 (inactive) | 0.969 (inactive) | 0.525 (inactive) | -0.219 | -1.86 (inactive) | -1.01 (inactive) | -3.91 | 0.382 | -0.921 | -0.6 | -0.641 | 0.907 | -0.988 | 0.394 (inactive) | 0.341 | -0.721 | 0.188 (inactive)
11 | COC(=O)[C@@]1(Cc2ccc(F)cc2)[C@@H]2C(=CC(=O)[C@H]2CC(=O)C(=O)N(C)C)CN1C(=O)c1ccccc1 | -0.975 (inactive) | 0.589 | 3.38 (inactive) | 1.81 (inactive) | -0.25 (inactive) | 1.45 (inactive) | 0.172 | 0.507 (inactive) | 1.3 (inactive) | -0.494 | -1.29 | -1.34 | 0.201 | -1.24 | -2.67 | 2.62 | 0.441 (inactive) | -0.817 | -2.01 | -1.73 (inactive)
12 | CC(C)=CCCC(C)=CCON=C1[C@H]2CCn3c(=O)n(Cc4cc5c(cc4Cl)OCO5)c(=O)n3[C@H]2[C@H](O)[C@@H]2O[C@H]12 | -0.939 (inactive) | -0.0559 | 1.34 (inactive) | 0.722 (inactive) | 0.555 (inactive) | 0.38 (inactive) | 0.181 | 0.594 (inactive) | -1.12 (inactive) | -0.711 | -0.305 | 0.123 | 0.42 | -0.918 | -0.497 | -0.298 | -0.992 (inactive) | -0.702 | 1.17 | -0.386 (inactive)
